CYP2C19 act: increases human CYP2C19 enzyme activity; AID 1025; 96,000 tested, under 10 active; activation factor at 5 µM; recombinant CYP2C19, luciferin-H EGE luminescence; stronger effect = higher value; 0 = fully inhibited enzyme, 1 = untreated enzyme;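 active means activation factor of at least 2 at 5 µM in the primary screen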;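 further: 0 = wells with 2.5 mM tranylcypromine and 1 = vehicle-only wells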
CYP2C9 inh: human CYP2C9 inhibition | 96,000 tested, 20% active | CYP2C9 Supersomes, luciferin-H conversion, luminescence | inhibition, % at 5 µM | P11712 | AID 777;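 active means blocking of liver enzyme CYP2C9 beyond about 50% at 5 µM, limit read from the data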
Cav32 inh: blocks human Cav3.2 T-type calcium channel; O95180; Cav3.2-expressing cells, Fluo-4 calcium fluorescence FDSS; stronger effect = lower value; B-score at 10 µM; 100,000 tested, 4% active; AID 449739;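 active means single-dose well whose peak fluorescence ratio is a statistical outlier from its plate by either plate-standardised score or position-corrected B-score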
CYP2C19 inhib: human CYP2C19 inhibition; P33261; CYP2C19 Supersomes, luciferin-H EGE luminescence, 30 min; inhibition, % at 5 µM; 96,000 tested, 21% active;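 active means CYP2C19 inhibition above a set limit at 5 µM in the primary screen, cut at about 50% in these data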;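 further: plate controls were negative control wells for no effect and 2.5 mM tranylcypromine positive control for full effect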
CYP2C9 act: CYP2C9 (human) activation; P11712; recombinant CYP2C9, luciferin-H conversion, luminescence; stronger effect = higher value; factor 1 = untreated enzyme, 0 = blocked; activation factor at 5 µM; 96,000 tested, 1.4% active; AID 1024;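 active means activation factor of 2 or more for CYP2C9 at a 5 µM dose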;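 further: 0 = sulfaphenazole-blocked wells and 1 = vehicle-only wells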
Starred values were filed as active, the others as inactive; . = not tested or not shown. The list is not random: actives were taken first. Their share in the collection is about 27%.

SMILES | CYP2C19 act | CYP2C9 inh | Cav32 inh | CYP2C19 inhib | CYP2C9 act
COc1cc(N/C=C(\C(C)=O)c2ccccc2)cc(OC)c1 | 0.3 | 86* | -1.4 | 72* | 0.1
Cc1[nH]c2ccccc2c1Cc1n[nH]c(=S)n1C | . | . | -0.9 | . | .
CCc1c(C)c(C#N)c2nc3ccccc3n2c1NCc1ccco1 | 0.6 | 71* | -2.4 | 42 | 0.3
Cc1ccc(S(=O)(=O)/N=C(/Nc2nc(C)cc(C)n2)N2CCOCC2)cc1 | 1 | 4 | -0.011 | -4 | 1
CCn1c(=NC(=O)CSC(C)=O)sc2cc(OC)ccc21 | . | . | -6.7* | . | .
COc1cccc(NS(=O)(=O)c2ccc3c(c2)CCCN3C(C)=O)c1 | 0 | 56* | -0.023 | 96* | 0.4
O=C(c1ccccn1)N(Cc1ccco1)C1(C(=O)NC2CCCCC2)CCCCC1 | 1 | 15 | -3.2 | 2 | 0.8
COc1ccc2nc(SCC(=O)N(C)C3CCCCC3)c(C#N)cc2c1 | 0.6 | 0 | -3.7 | 37 | 1
CCCCCC(=O)Nc1cccc(C2=NOC3(C2)C[C@@H](C(N)=O)N(C(=O)CC(c2ccccc2)c2ccccc2)C3)c1 (some centres not stated) | . | . | -1.8 | . | .
COc1ccc(-c2noc(CN(C(=O)C(C)(C)C)C(C)C)n2)cc1 | 0.2 | 57* | -0.62 | 81* | 0.4
O=C(COc1ccccc1)N1CCN(S(=O)(=O)Cc2ccccc2)CC1 | 0.7 | 22 | 1.5 | 34 | 0.8
CC(Oc1ccc(Cl)cc1Cl)C(=O)Nc1ccc2oc(-c3ccncc3)nc2c1 (configuration not stated) | 0.4 | 61* | 0.034 | 55* | 0.4
Cc1sc(NC(=O)CSc2nc(N)n(CC(=O)c3ccccc3)n2)c(C#N)c1C | 0.1 | 98* | -0.28 | 93* | 0
CCOC(=O)CN(C)C(=O)C1CCCN1C(=O)OC(C)(C)C (configuration not stated) | . | . | -1.2 | . | .
Cc1cccc(NC(=O)Cn2c(C)c(C#N)c3ccccc32)c1C | 0.1 | 87* | -1.4 | 87* | 0.1
Cc1ccc2c(c1)N(CCCC(=O)NCCC1=CCCCC1)C(=O)CO2 | 0.4 | 58* | -1.8 | 59* | 0.4
CCOC(=O)c1ccc(COc2nc3ccccc3nc2-c2ccccc2NC(C)=O)o1 | 0.7 | 29 | 0.4 | 26 | 0.7
COc1ccc(-c2nnc3sc(COc4ccccc4)nn23)cc1 | 0.6 | 26 | -1.3 | 36 | 0.7
CCN(CC)c1ncccc1C(=O)NCc1cccs1 | 0 | 65* | 0.028 | 99* | 0.4
O=c1c(-c2cccc3ccccc23)[n+]([O-])c2ccccc2n1O | 1.1 | 75* | 0.024 | -10 | 0.3
CCn1c(CNC(=O)c2cccc(C)c2)nc2ccccc21 | 0.8 | -83 | 0.21 | 19 | 1.8
CCCOC(=O)c1ccc(NC(=O)CCOc2ccccc2)cc1 | 0.5 | 68* | -4* | 46 | 0.3
Cc1ccc(OC(=O)Cn2c(C(F)(F)F)nc3ccccc32)cc1 | 0.9 | 16 | -0.56 | 12 | 0.8
Cc1ccc(-c2nnc(SCC(=O)N3CCCc4ccccc43)n2N)cc1 | 0.4 | -19 | 1.4 | 58* | 1.2
COc1ccccc1N1CCN(C(CNS(=O)(=O)c2cccs2)c2cccnc2)CC1 (configuration not stated) | 0.4 | 14 | 0.6 | 57* | 0.9
SMILES | CYP2C19 act | CYP2C9 inh | Cav32 inh | CYP2C19 inhib | CYP2C9 act
CCOc1ccc(S(=O)(=O)NC(C)(C)C)cc1-c1nc2c(C(C)(C)C)nn(C)c2c(=O)[nH]1 | 0.8 | 66* | 0.24 | 22 | 0.3
CCOC(=O)c1cnc(SCc2ccc(C)cc2)nc1N | 1 | 3 | 0.92 | -3 | 1
CCc1nc(SCC(=O)c2ccc(Cl)s2)c2oc3ccccc3c2n1 | 0.6 | 75* | -1.3 | 42 | 0.3
COc1ccccc1N1CCN(C(=O)c2cc3sccc3n2C)CC1 | 0.3 | -40 | -0.092 | 66* | 1.4
CCOc1cccc2sc(NC(=O)c3ccc(Br)s3)nc12 | 1.1 | 24 | . | -7 | 0.8
Cc1ccn2cc(CNC(=O)c3ccc(Br)o3)nc2c1 | 0.6 | 26 | 0.38 | 35 | 0.7
O=C(OCC(=O)N1CCN(C(=O)c2ccco2)CC1)c1sc2ccccc2c1Cl | 0.8 | 15 | -0.037 | 23 | 0.9
CCOc1ccc2nc(NS(=O)(=O)Cc3ccccc3)sc2c1 | 0.2 | 96* | -1.9 | 77* | 0
CC(C)(C)[C@]1(O)CCN2C[C@H]3c4ccccc4CCc4cccc(c43)[C@@H]2C1 | . | . | -3 | . | .
C=CCN(CC=C)S(=O)(=O)c1ccc(NC(=S)NC(=O)c2ccc(-c3ccccc3)cc2)cc1 | 0.7 | 62* | -2.2 | 34 | 0.4
COc1ccc(N(CC(=O)NCc2ccccc2OC)S(=O)(=O)c2c(C)nn(C)c2C)cc1 | 0.3 | 94* | -0.0011 | 66* | 0.1
CSc1nc(NC(C)C)nc(N2CCOCC2)n1 | 0.8 | 16 | -0.35 | 19 | 0.8
O=C(c1ccccc1)N1CCCCC(Sc2nnnn2-c2ccccc2)C1=O (configuration not stated) | . | . | -0.92 | . | .
COc1ccc(OC)c(NC(=O)NCc2ccc(F)cc2)c1 | 0 | 28 | 0.38 | 99* | 0.7
Cc1ccc(C(=O)Oc2oc(-c3ccco3)nc2C=Nc2ccccc2)cc1 | 0.8 | 9 | -0.56 | 18 | 0.9
COc1cccc(S(=O)(=O)N2CCN(c3ccccc3F)CC2)c1 | 0.3 | 67* | -5.2 | 74* | 0.3
Cc1ccc(C)c(OCC(=O)Nc2ccc3c(c2)OCO3)c1 | 0.8 | 27 | . | 22 | 0.7
COc1ccc(NS(=O)(=O)c2ccc(OC)c(OC)c2)cc1OC | . | . | 0.2 | . | .
COc1ccccc1NC(=O)Cn1cnc2c(cnn2-c2ccc(C)c(C)c2)c1=O | 1 | 14 | . | 2 | 0.9
COC(=O)c1ccc2c(=O)n(Cc3ccco3)c(SCC(=O)Nc3ccccc3Cl)nc2c1 | 0.7 | 88* | -0.78 | 35 | 0.1
COc1cc2c(cc1OC)CN(C(=O)CSc1nnc(C)s1)CC2 | 0.9 | 15 | 0.37 | 8 | 0.8
Cc1ccc(NC(=O)Cn2cccc2)cc1C | 0.5 | 22 | 0.46 | 47 | 0.8
COc1ccc(Nc2nc(C)c3ccccc3n2)cc1 | 0.7 | 3 | -0.48 | 27 | 1
COc1ccc2c3c(c(=O)oc2c1OCC(N)=O)CCCC3 | 0.9 | -145 | 0.11 | 11 | 2.5*
O=C(Nc1ccc(CN2CCCCC2)cc1)c1ccc2c(c1)OCO2 | 1.1 | -2 | -0.11 | -14 | 1
COC(=O)CCC(=O)Nc1cccc(Cl)c1 | . | . | 0.45 | . | .
